High-throughput results (PubChem)
Rows were chosen to be rich in hits. Some 3.9% of all compounds tested hit in one or more screens of this group.
CCHF vOTU inh: CCHFV vOTU protease inhibitors, primary screen, biochemical, Pep-AMC substrate, fluorescence; inhibition, % at 11.5 µM; hit rate 0.55% among 370,000; Crimean-Congo hemorrhagic fever virus L polyprotein viral ovarian tumor (vOTU) protease …; AID 651958, 2012; also: 0% = vehicle wells with enzyme and 100% = no enzyme wells
FBA Mtb inh: Mtb FBA enzyme inhibitors, primary screen, biochemical, fluorescence, strain H37Rv. Fructose-bisphosphate aldolase (Mycobacterium tuberculosis (strain ATCC 25618 / H37Rv)), …. AID 588726, 2011. hit rate 2.3% among 360,000. purified M. tuberculosis FBA, fluorescence read-out. inhibition, % at 1 µM; in the data active = inhibition above about 27%;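 also: 0% = vehicle and 100% = reference inhibitor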
Target sequence (P9WQA3 whole entry, looked up): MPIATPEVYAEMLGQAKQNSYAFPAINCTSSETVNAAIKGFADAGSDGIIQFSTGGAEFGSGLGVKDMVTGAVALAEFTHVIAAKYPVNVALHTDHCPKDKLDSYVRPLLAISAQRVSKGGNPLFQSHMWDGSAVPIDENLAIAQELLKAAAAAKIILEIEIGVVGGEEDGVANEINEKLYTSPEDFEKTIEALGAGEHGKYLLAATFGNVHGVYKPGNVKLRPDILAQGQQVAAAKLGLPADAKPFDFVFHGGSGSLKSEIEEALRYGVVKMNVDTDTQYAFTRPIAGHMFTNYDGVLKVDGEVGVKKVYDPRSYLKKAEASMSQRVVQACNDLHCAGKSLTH
GDH-TPI counter-1: GDH-TPI coupling enzyme inhibitors, primary screen, artefact control for M. tuberculosis FBA inhibitor project, biochemical, absorbance, full deck; GDH-TPI coupled enzyme counterscreen, NADH absorbance; inhibition, % at 4.8 µM; hit rate 1.2% among 360,000; AID 588335, 2011;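 also: 0% = DMSO wells and 100% = wells lacking the enzyme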
BH1578 lux ind: inducers of Vibrio cholerae quorum light production without autoinducers, primary screen, BH1578 luxS cqsA deficient, single point; V. cholerae BH1578 lux reporter, luminescence, 6 h; activation, % at 18.7 µM; hit rate 0.16% among 350,000; AID 588436, 2011; in the data active = activation mostly above about 9.7%, no sharp cut-off
Mtb FBA confirm: M. tuberculosis aldolase blockers, biochemical, fluorescence, strain H37Rv, confirmation; shares compounds with FBA Mtb inh; purified M. tuberculosis FBA, fluorescence read-out; inhibition, % at 1 µM; hit rate 78% among 5,600; AID 651616, 2012; in the data active = inhibition above about 27%;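 also: 0% = vehicle wells and 100% = reference inhibitor wells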
GDH-TPI counter-2: GDH-TPI coupling enzyme inhibitors, artefact control for M. tuberculosis FBA inhibitor project, biochemical, fluorescence, high throughput; shares compounds with FBA Mtb inh; GDH-TPI coupled enzyme counterscreen; hit rate 81% among 5,600; inhibition, % at 1 µM; in the data active = inhibition above about 10%
An asterisk follows results filed as active; ! = not confirmed by another sample. Rule as the data show it, unless noted: active = inhibition above about 30%; inactive = the rest.

What do the screens show for `CCN(CC)C(=O)CSc1nc2c(sc(=S)n2Cc2ccco2)c(=O)n1-c1ccccc1`?
CCHF vOTU inh: 8; FBA Mtb inh: 4; GDH-TPI counter-1: 11; BH1578 lux ind: -6

How did CCOc1ccc(-c2nc(C#N)c(N3CCCCCC3)o2)cc1 do in these assays?
CCHF vOTU inh: -22; FBA Mtb inh: 100*; GDH-TPI counter-1: 14; BH1578 lux ind: 0; Mtb FBA confirm: 46*; GDH-TPI counter-2: 42*

What do the screens show for `C=C(C)CNC(=S)N/N=C/c1ccc(N2CCOCC2)cc1`?
CCHF vOTU inh: -64; FBA Mtb inh: 53*; GDH-TPI counter-1: 42*; BH1578 lux ind: 0; Mtb FBA confirm: 53*; GDH-TPI counter-2: 52*

What do the screens show for `CCCCNc1c(-c2ccc(Sc3ccc(OC)cc3)cc2)nc2cc(C)ccn12`?
CCHF vOTU inh: 15; FBA Mtb inh: 53*; GDH-TPI counter-1: 18; BH1578 lux ind: 1; Mtb FBA confirm: 54*; GDH-TPI counter-2: 60*

How did COc1ccc(OC)c(CC(=O)Nc2ccc3c(c2)c(=O)n(C)n3Cc2cccc(C(F)(F)F)c2)c1 do in these assays?
CCHF vOTU inh: -35; FBA Mtb inh: 111*; GDH-TPI counter-1: -5; BH1578 lux ind: 0; Mtb FBA confirm: 36*; GDH-TPI counter-2: 28*

What do the screens show for `O=c1oc2ccc3ccccc3c2cc1-c1nnc(-c2cccs2)o1`?
CCHF vOTU inh: -24; FBA Mtb inh: 30*; GDH-TPI counter-1: 5; BH1578 lux ind: inactive; Mtb FBA confirm: 115*; GDH-TPI counter-2: 84*

How did CCOc1cc(-c2cc(-c3ccccc3)nc(N)c2C#N)ccc1O do in these assays?
CCHF vOTU inh: 5; FBA Mtb inh: 4; GDH-TPI counter-1: 0; BH1578 lux ind: inactive

Results for Cc1ccc(S(=O)(=O)N2CCC(C(=O)NC3CC(C)(C)NC(C)(C)C3)CC2)cc1 ?
CCHF vOTU inh: 13; FBA Mtb inh: 1; GDH-TPI counter-1: 4; BH1578 lux ind: 0

What do the screens show for `COc1ccc(OC)c(NC(=O)C2CCCN(S(C)(=O)=O)C2)c1` (stereo not drawn)?
CCHF vOTU inh: 8; FBA Mtb inh: 0; GDH-TPI counter-1: -7; BH1578 lux ind: 0

Results for COc1cc(OC)cc(-c2c(C#Cc3ccsc3)c3cc(-c4cc(OC)c(OC)c(OC)c4)ccc3n2C)c1 ?
CCHF vOTU inh: -4; FBA Mtb inh: 47*; GDH-TPI counter-1: 14; BH1578 lux ind: inactive; Mtb FBA confirm: 6; GDH-TPI counter-2: 3

Results for Cc1c(NC(=O)CC(C)C)c(=O)n(-c2ccccc2)n1C ?
CCHF vOTU inh: 7; FBA Mtb inh: 0; GDH-TPI counter-1: -1; BH1578 lux ind: -3

What do the screens show for `c1ccc(N2CC3COc4ccccc4C3=N2)cc1` (stereo not drawn)?
CCHF vOTU inh: -25; FBA Mtb inh: 58*; GDH-TPI counter-1: 17; BH1578 lux ind: -1; Mtb FBA confirm: 73*; GDH-TPI counter-2: 71*

What do the screens show for `CCCc1cc(=O)oc2c(C)c(OCc3nn[nH]n3)ccc12`?
CCHF vOTU inh: -8; FBA Mtb inh: 50*; GDH-TPI counter-1: 14; BH1578 lux ind: inactive; Mtb FBA confirm: 3; GDH-TPI counter-2: -1

What do the screens show for `CCOC(=O)c1nc2sc3c(c2c(=O)[nH]1)CCC(C)C3` (stereo not drawn)?
CCHF vOTU inh: -51; FBA Mtb inh: 101*; GDH-TPI counter-1: 12; BH1578 lux ind: inactive; Mtb FBA confirm: 74*; GDH-TPI counter-2: 57*

How did Cc1c(OCC(=O)NC2CC(C)(C)NC(C)(C)C2)ccc2c1oc(=O)c1ccccc12 do in these assays?
CCHF vOTU inh: -77; FBA Mtb inh: 63*; GDH-TPI counter-1: 18; BH1578 lux ind: -1; Mtb FBA confirm: 50*; GDH-TPI counter-2: 59*

Results for O=C(NCC1CCCO1)c1onc(CSc2ccc(F)c(F)c2)c1C(=O)O (stereo not drawn) ?
CCHF vOTU inh: 1; FBA Mtb inh: 45*; GDH-TPI counter-1: -6; BH1578 lux ind: 0; Mtb FBA confirm: 92*; GDH-TPI counter-2: 61*

How did CN(C)S(=O)(=O)c1ccc(C(=O)NNc2nc(-c3ccccc3)c3cc(Br)ccc3n2)cc1 do in these assays?
CCHF vOTU inh: 5; FBA Mtb inh: 2; GDH-TPI counter-1: -2; BH1578 lux ind: -2
